TDP1 cell noCPT – qHTS for Inhibitors of human tyrosyl-DNA phosphodiesterase 1 (TDP1): qHTS in cells in absence of CPT; AID 686978, 2013; DT40 Tdp1-/- hTDP1 cells, no CPT, ATP luminescence, 48 h; Potency, µM (titrated, usually from 46.2 µM), inactives show at the top dose activity change, negative = growth inhibition, most hits filed as inhibitors; 15% of 420,000 active; also: nearly all actives have a fitted effect of over 55% in size
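A cellular qHTS used chicken DT40 cells lacking endogenous Tdp1 but carrying stably transfected human TDP1. Compounds were applied without camptothecin, and cell growth kinetics were judged by ATP-dependent luminescence after ≥48 hr.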
ELG1 repair inh – blocks ELG1-dependent DNA repair in HEK293T cells | Potency, µM (highest dose often 46.1 µM), for inactives: at the highest dose activity change, negative = inhibition, most hits filed as inhibitors | 2.3% of 330,000 active | HEK293T ELG1-luciferase reporter, luminescence, 16 h; DNA damage induced by 5-fluorouridine | AID 504467; also: nearly all actives have a fitted effect of over 55% in size
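DMSO vehicle served as the neutral condition. Each well held 2,000 cells given 5-fluorouridine plus compound; after 16 hr at 37 °C/5% CO2, ONE-Glo was added and luciferase measured 30 min later.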
RORg inh – inhibitors of mouse ROR gamma transcriptional activity; Drosophila S2 Gal4-RORgamma UAS-luciferase reporter, 20 h; 5.4% of 310,000 active; P51450; Potency, µM (titrated, usually from 53.6 µM), for the others: top-dose activity change, negative = inhibition, usual class: inhibitors; AID 2551; also: nearly all actives have a fitted effect of over 60% in size
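ROR gamma transcriptional activity was tracked as Gal4-UAS luciferase output in stably transfected Drosophila Schneider cells, with compound added 1 hr before 700 uM copper sulfate induction and a 20 hr ambient-temperature incubation.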
ALOX12 inh – inhibitors of human 12S-lipoxygenase ALOX12; P18054; purified 12hLO, xylenol orange hydroperoxide absorbance; Potency, µM (titrated, usually from 108 µM), inactives show at the highest dose activity change, negative = inhibition, actives largely listed as inhibitors; 1.1% of 580,000 active
Target sequence (P18054 whole entry, looked up): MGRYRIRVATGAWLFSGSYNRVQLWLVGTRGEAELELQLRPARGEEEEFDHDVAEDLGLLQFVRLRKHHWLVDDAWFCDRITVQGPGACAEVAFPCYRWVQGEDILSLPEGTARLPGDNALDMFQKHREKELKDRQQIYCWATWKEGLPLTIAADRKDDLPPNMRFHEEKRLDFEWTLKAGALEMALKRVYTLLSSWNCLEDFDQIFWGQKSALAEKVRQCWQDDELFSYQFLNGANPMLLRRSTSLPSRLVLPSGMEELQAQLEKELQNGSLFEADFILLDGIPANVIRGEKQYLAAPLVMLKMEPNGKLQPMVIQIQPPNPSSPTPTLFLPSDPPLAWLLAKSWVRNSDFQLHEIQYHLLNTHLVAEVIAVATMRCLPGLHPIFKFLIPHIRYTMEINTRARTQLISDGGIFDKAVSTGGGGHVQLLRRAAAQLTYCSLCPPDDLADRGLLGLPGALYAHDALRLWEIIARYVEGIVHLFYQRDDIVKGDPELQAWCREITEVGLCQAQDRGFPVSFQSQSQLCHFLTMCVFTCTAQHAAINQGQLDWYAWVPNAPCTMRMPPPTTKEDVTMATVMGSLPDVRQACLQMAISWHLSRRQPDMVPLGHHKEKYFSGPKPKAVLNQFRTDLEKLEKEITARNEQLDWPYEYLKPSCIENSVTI
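Hydroperoxide product was detected by ferrous iron/xylenol orange as the 573 to 405 nm absorbance ratio. Arachidonic acid at 40 uM (final) was turned over for 30 min at room temperature by 150 nM human 12hLO, pH 7.0 Hepes buffer, after 15 min compound preincubation.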
VP16 counter – counter-screen for ROR gamma inhibitors: Gal4-VP16 reporter; 3.5% of 310,000 active; Potency, µM (top dose mostly 53.6 µM), inactives show at the top dose activity, negative = inhibition, most hits filed as inhibitors; Drosophila S2 Gal4-VP16 UAS-luciferase, luminescence, 20 h;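 also: Gal4-VP16 expression switched on by copper sulfate through the metallothionein promoter; nearly all actives have a fitted effect of over 50% in size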
TDP1 cell CPT – DT40-hTDP1 cell growth loss with CPT. AID 686979. chicken DT40 Tdp1-/-;hTDP1 cells + 20 nM CPT, ATP luminescence, 48 h. Potency, µM (series often up to 46.2 µM), without a hit: at the highest dose activity change, negative = growth inhibition, usual class: inhibitors. 12% of 420,000 active; also: nearly all actives have a fitted effect of over 55% in size
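Cell growth measured by CellTiter-Glo luminescence after a minimum 48 h, 37 C compound exposure with 20 nM CPT in Tdp1-knockout DT40 cells stably expressing hTDP1, seeded 400/well; qHTS titration format.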
The depositor's hits bear a star; ? = inconclusive; / = no result given; [ ] = remark or other dose. In the library only some 15% were active in any assay of this set; here they are far more common. Calls follow the shape of the dose curve; as a rule, active = well fitted curve in the direction sought with a large enough effect; inconclusive = small, poorly fitted or top-dose-only effect, or another doubt; inactive = no such curve, though single readings can be large; an effect the other way counts as inactive or inconclusive. % is scaled to controls: 0 for no effect and ±100 for the full control effect; potency is read from the fitted curve at half-maximal effect.

SMILES	TDP1 cell noCPT	ELG1 repair inh	RORg inh	ALOX12 inh	VP16 counter	TDP1 cell CPT
CCOc1ccc2nc(N3CCCCCC3)sc2c1	-27%	?	?	-14%	-24%	-26%
CC(C)CC(C(=O)NC1CCCCC1)N(Cc1cccs1)C(=O)c1snc(C(N)=O)c1N (stereo not drawn)	?	?	3%	-14%	20%	?
Cc1c(C(=O)NCCc2ccc(Cl)cc2)sc2nc3n(c(=O)c12)CCCC3	18µM*	/	/	-11%	/	?
Cc1ccc(-c2ncc(C(=O)NCCN(C)C3CCCCC3)c(-c3ccncc3)n2)cc1	/	/	/	-1%	/	/
O=C(Cc1ccsc1)Nc1ccc(-c2nnc3n2CCCC3)cc1	/	/	/	25%	/	/
CC(=O)c1cc(OC(=O)N2CCOCC2)ccc1OC(=O)N1CCOCC1	22%	16%	5%	0%	5%	-2%
Cc1c(Cl)cccc1NS(=O)(=O)c1ccc2c(c1)C1C=CCC1C(c1ccc(C(=O)O)cc1)N2 (stereo not drawn)	0%	9%	-3%	/	-2%	-6%
CCOC(=O)c1ccc(NC(=S)N2CCN(S(C)(=O)=O)CC2)cc1	0%	-1%	17%	-1%	-4%	-6%
Cn1ncc2c(N3CCC(Cc4ccccc4)CC3)ncnc21	16µM*	?	11%	-2%	6%[10 µM]	?
CSc1cccc(NC(=O)c2ccc3c(c2)N(C)C2CCCCCN2C3=O)c1 (stereo not drawn)	/	/	/	-13%	/	/
Cc1ccc(-c2nc(-c3cccnc3)sc2CC(=O)Nc2ccc3nc(C)sc3c2)cc1	?	18µM*	?	10%	-22%	-40%
Fc1ccc(CNC(=S)Nc2ccc(Cl)cc2Cl)cc1	?	-8%	4µM*	-5%	5.6µM*	?
O=C(C1CC1)N1CCc2cc(Br)cc(S(=O)(=O)Nc3ccc(F)c(F)c3)c21	23µM*	/	/	-1%	/	23µM*
CC1=NN(C(=O)Cc2ccccc2)C(O)(c2cccnc2)C1 (stereo not drawn)	5.2µM*	15%	6.3µM*	4%	7.9µM*	4.6µM*
Cc1cccnc1CN(C)C(=O)c1ccc2nc(-c3ccccc3)cn2c1	/	/	/	91%	/	/
COC(=O)C1(NC(=O)C2CCCO2)CCCCCC1 (stereo not drawn)	/	/	/	-26%	/	/
Cc1ccc(-c2nnc(Nc3ccc(O)cc3)c3ccccc23)cc1S(=O)(=O)N1CCN(C)CC1	18µM*	/	/	?	/	?
COc1cccc(-c2ncc3ccccc3c2COC(=O)N2CCCCC2)c1	16µM*	?	/	-12%	/	?
CCCn1nc(C(=O)NC2CCCc3ccccc32)c2ccccc2c1=O (stereo not drawn)	?	16µM*	?	-10%	?	-21%
N#Cc1ccccc1N/C=C/C(=O)c1ccc(Cl)cc1	?	/	/	0%	/	5%
Cc1cccc(-c2nc(CN3CCCC(C(=O)NC4CCC(C)CC4)C3)c(C)o2)c1 (stereo not drawn)	18µM*	?	-30%	?	-9%	?
Cc1cc(C)cc(N(CC(=O)NCc2ccccc2Cl)S(=O)(=O)c2c(C)noc2C)c1	23µM*	/	/	0%	/	?
COc1ccc(CCNC(=O)C2CCN(Cc3nc(-c4ccc(Cl)cc4)oc3C)CC2)cc1OC	?	/	/	7%	/	-15%
C[C@H](NC(=O)c1nc[nH]c1C(=O)NCC(=O)OCc1ccccc1)C(=O)OCc1ccccc1	?	-22%	?	2%	-17%	-7%
CCC[N+](C)(C)c1ccc(/C=C/c2ccncc2)cc1	0.35µM*	/	/	/	/	0.35µM*
SMILES	TDP1 cell noCPT	ELG1 repair inh	RORg inh	ALOX12 inh	VP16 counter	TDP1 cell CPT
COc1ccc(C2CCCN2C(=S)Nc2ccc(C)cc2C)cc1OC (stereo not drawn)	26µM*	?	?	0%	?	-23%
CNC(=O)CN(Cc1ccccc1F)S(=O)(=O)c1ccc(C)cc1	/	/	/	-1%	/	/
Cc1ccc(O)c(C(=O)c2cc(C#N)c(=O)n(Cc3ccccc3)c2)c1	9.2µM*	2%	?	-15%	3%[10 µM]	16µM*
CC(=O)c1c(C)[nH]c(C(=O)NC(C)c2ccccc2)c1C (stereo not drawn)	16µM*	?	6%	0%	-4%	?
CCOC(=O)c1c(C)n(CC(=O)OC)c2ccc(OC)cc12	/	/	/	57%	/	/
COc1ccc(NC2CCCN(C(=O)C(C)(C)c3ccccc3)C2)cc1 (stereo not drawn)	/	/	/	-2%	/	/
CCCNC(=O)CSc1nnc(C(=O)Nc2ccccc2)s1	/	/	/	-1%	/	/
COc1cc(NC(=O)Cn2c(C)cc3nc4n(c(=O)c32)CCCCC4)cc(OC)c1	/	/	/	23%	/	/
Cc1cn([C@H](C(=O)NCCCCCCCCCCC(=O)N2CCN(C(=O)OC(C)(C)C)CC2)[C@@H](C)O)nn1	16µM*	?	/	8%	/	23µM*
Cn1cc(C(C[N+](=O)[O-])c2ccccc2)c2ccccc21 (stereo not drawn)	?	?	?	13%	3%	?
Cc1nc(N2CCN(c3ccccn3)CC2)c2c(C)c(C(=O)Nc3c(C)cc(Br)cc3C)sc2n1	?	?	14%	4%	15%	?
Cc1nnc(N/N=C/c2ccc(-c3ccccc3F)o2)n1N	-7%	?	7.9µM*	?	?	?
COc1ccc(NC(=O)Cn2cnc3ccc(S(=O)(=O)N4CCC(C)CC4)cc3c2=O)c(OC)c1	-21%	/	/	-11%	/	?
CCOC(=O)N1CCN(C(=O)c2ccc3nc4ccsc4c(=O)n3c2)CC1	-17%	-5%	-25%	67%	-3%	1%
COc1ccc2nc3sc(C(=O)NCCc4ccc(Cl)cc4)cc3cc2c1	-13%	/	/	?	/	9%
CCN(CC)S(=O)(=O)c1cc(N2C(=O)CCS2(=O)=O)ccc1OC	/	/	/	13%	/	/
Cc1ccc(COc2cccc(C3C4=C(CCCC4=O)OC4=C3C(=O)CCC4)c2)cc1	/	/	/	1%	/	/
O=C(COc1ccc(Br)cc1CO)Nc1ccc(S(=O)(=O)N2CCCC2)cc1	?	?	/	-15%	/	?
COc1ccc(CCNC(=O)C2CCC(=O)N(C3CC3)C2)c(OC)c1 (stereo not drawn)	1%	3%	13%	0%	3%	0%
Cc1ccc(C(O)(C(=O)NN(C(=O)c2ccccc2)c2ccccc2)c2ccc(C)cc2)cc1	?	-27%	13%	-7%	-15%	?
